Rows were chosen to be rich in hits. Some 3.9% of all compounds tested hit in one or more screens of this group.
PLCb3 inh: human PLC-beta3 inhibitors, primary screen, biochemical, fluorescence; inhibition, % at 12.2 µM; Purified PLC-beta3, fluorogenic substrate; 1-phosphatidylinositol 4,5-bisphosphate phosphodiesterase beta-3 (Homo sapiens), Q01970; hit rate 0.18% among 370,000; AID 720704, 2013; in the data active means inhibition above about 11%;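 further: 0% = median of compound wells on plate and 100% = full blocker control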
Target sequence (Q01970 whole entry, looked up): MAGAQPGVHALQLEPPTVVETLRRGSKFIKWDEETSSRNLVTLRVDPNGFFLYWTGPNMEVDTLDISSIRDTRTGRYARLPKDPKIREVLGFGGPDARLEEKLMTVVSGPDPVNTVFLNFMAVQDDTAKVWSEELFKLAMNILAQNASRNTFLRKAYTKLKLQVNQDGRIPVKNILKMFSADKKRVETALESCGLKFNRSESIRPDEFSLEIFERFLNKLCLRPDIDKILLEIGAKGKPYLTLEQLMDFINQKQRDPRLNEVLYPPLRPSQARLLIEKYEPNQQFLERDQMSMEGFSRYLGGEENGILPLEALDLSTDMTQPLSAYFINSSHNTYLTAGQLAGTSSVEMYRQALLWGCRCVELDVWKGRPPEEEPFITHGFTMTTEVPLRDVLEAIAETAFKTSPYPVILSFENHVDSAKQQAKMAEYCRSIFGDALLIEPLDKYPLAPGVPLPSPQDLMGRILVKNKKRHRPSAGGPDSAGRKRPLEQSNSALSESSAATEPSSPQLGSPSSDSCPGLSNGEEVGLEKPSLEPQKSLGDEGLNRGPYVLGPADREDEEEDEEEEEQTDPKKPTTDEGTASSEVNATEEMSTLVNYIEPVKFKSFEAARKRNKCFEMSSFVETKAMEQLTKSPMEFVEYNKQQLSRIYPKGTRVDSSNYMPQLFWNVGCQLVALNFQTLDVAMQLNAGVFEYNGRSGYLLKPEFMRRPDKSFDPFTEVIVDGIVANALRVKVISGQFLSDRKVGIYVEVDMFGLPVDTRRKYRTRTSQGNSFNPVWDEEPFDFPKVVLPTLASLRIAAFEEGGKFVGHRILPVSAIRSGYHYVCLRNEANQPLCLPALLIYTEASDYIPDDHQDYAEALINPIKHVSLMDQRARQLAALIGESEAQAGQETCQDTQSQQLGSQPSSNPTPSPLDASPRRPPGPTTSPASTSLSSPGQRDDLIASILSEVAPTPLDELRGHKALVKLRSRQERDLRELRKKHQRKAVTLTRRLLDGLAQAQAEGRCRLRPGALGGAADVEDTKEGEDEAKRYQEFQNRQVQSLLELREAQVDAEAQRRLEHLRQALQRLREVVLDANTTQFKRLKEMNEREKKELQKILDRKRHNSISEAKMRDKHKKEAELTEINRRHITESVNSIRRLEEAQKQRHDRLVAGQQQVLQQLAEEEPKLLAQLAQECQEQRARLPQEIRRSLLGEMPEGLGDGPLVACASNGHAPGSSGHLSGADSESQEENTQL
PLC-gamma1 inh: PLC-gamma1 enzyme inhibitors, primary screen, biochemical, fluorescence, purified enzyme. fluorogenic substrate. inhibition, % at 12.2 µM. hit rate 0.84% among 370,000. AID 720700, 2013; in the data active means inhibition above about 9.5%
HGIII-sPLA2 inh: human group III sPLA2 inhibitors, primary screen, biochemical, QFRET, BODIPY PC-A2 liposome substrate | Group 3 secretory phospholipase A2 (Homo sapiens), Q9NZ20 | QFRET BODIPY PC-A2 liposome hydrolysis, fluorescence | hit rate 0.56% among 370,000 | inhibition, % at 12.2 µM;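 active means inhibition above mean plus 3 SD of compounds lying within the high and low control bounds, cut at about 19% in these data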;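 further: 0% = median of test compound wells and 100% = no enzyme DMSO wells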
AHR activator: AHR activators, primary screen, cell-based, luminescence, luciferase reporter, human. AHR-responsive luciferase reporter cells. activation, % at 5 µM. Aryl hydrocarbon receptor (Homo sapiens), P35869. hit rate 2.5% among 320,000; in the data active means activation above about 47%;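 further: 0% = vehicle wells and 100% = reference agonist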
CR mimetic SO: reduction of superoxide in aged yeast, primary screen, HTS | S. cerevisiae aged cells, superoxide DHE fluorescence; active compounds read low | hit rate 0.18% among 330,000 | superoxide response (% of plate mean), % at 10 µM;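 active means superoxide response under a set limit, about three screen SD below normal, cut at about 65% in these data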;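 further: yeast aged for seven days with compound at 30 °C before DHE staining; 100% = average MFI of all compound-treated wells on the plate with controls excluded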
HIF act: HIF pathway transcriptional activators, primary screen, cell-based, U2OS HRE-luciferase, luminescence. U2OS HRE-luciferase reporter; normalized: DMSO 0%, desferrioxamine 100%. activation, % at 7.5 µM (by protocol). hit rate 0.32% among 300,000;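 active means mean activation of at least 10% of the iron chelator positive control signal, with at least half of replicates also reaching 10%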
hGIII sPLA2 conf: human group III sPLA2 inhibitors, confirmation, biochemical, QFRET, triplicate. hit rate 34% among 2,000. inhibition, % at 12.2 µM. shares compounds with HGIII-sPLA2 inh. AID 743280, 2014. recombinant hGIII-sPLA2, BODIPY PC-A2 QFRET fluorescence;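 active means mean inhibition across triplicates above the hit cutoff set in the earlier primary screen, cut at about 19% in these data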;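 further: 0% = enzyme with DMSO and 100% = DMSO wells lacking enzyme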
BODIPY interf: 535nm fluorescence optical interference, confirmation, artefact control for HGIII-sPLA2 inhibitor project, biochemical, QFRET; inhibition, % at 12.2 µM; hit rate 8.5% among 2,000; shares compounds with HGIII-sPLA2 inh; AID 743282, 2014; BODIPY FL product fluorescence interference;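 active means average inhibition above the solvent-only control mean plus 3 SD, cut at about 6% in these data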;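 further: 0% = DMSO with substrate plus product and 100% = DMSO with substrate alone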
535nm interf DR: 535nm fluorescence optical interference, dose response, artefact control for HGIII-sPLA2 inhibitor project, biochemical, QFRET; 240 tested, under 10 active; shares compounds with HGIII-sPLA2 inh; IC50, µM; BODIPY FL product fluorescence interference, cell-free;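 active means IC50 at or below 10 µM; inactive means IC50 above 10 µM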
* marks the source's active call; other numbers are inactive results.

Screening COc1ccc(-c2ccc(C(=O)Nc3cccc(N(C)C)c3)c3occc23)c(C)c1 returned PLCb3 inh -77.7, PLC-gamma1 inh -59.1, HGIII-sPLA2 inh 19.7*, hGIII sPLA2 conf 15.9 and BODIPY interf 7.7*.
`Cc1ccc(S(=O)(=O)N2CCCC2)cc1C(=O)Nc1ccc(-n2cnnn2)cc1` gave PLCb3 inh -1.2, PLC-gamma1 inh -0.8, HGIII-sPLA2 inh -4.2, AHR activator -1.1 and CR mimetic SO 100.0.
For CCCN1C(=O)/C(=C2/C=Cc3ccccc3N2CC)SC1=S the results were PLCb3 inh 0.3, PLC-gamma1 inh 9.0, HGIII-sPLA2 inh 21.2*, AHR activator -2.5, CR mimetic SO 87.3, HIF act -0.7, hGIII sPLA2 conf 50.7* and BODIPY interf 13.3*.
Screening S=C(Nc1ccccc1)Nc1ccc2cn[nH]c2c1 returned PLCb3 inh -12.1, PLC-gamma1 inh -5.6, HGIII-sPLA2 inh 8.6, AHR activator 5.9, CR mimetic SO 122.6 and HIF act 2.2.
COc1cc([N+](=O)[O-])cc(/C=N/NC(=O)CC#N)c1O was read as HIF act -0.5.
For CP(C)(=O)CCP(=O)(c1ccccc1)c1ccccc1 the results were PLCb3 inh 1.1, PLC-gamma1 inh -4.0, HGIII-sPLA2 inh 19.4*, AHR activator 0.6, CR mimetic SO 100.9, HIF act -2.8, hGIII sPLA2 conf 17.1 and BODIPY interf 1.9.
Screening CCOC(=O)c1cnc(-n2[nH]c(C)c(Cc3ccccc3)c2=O)[nH]c1=O returned PLCb3 inh -5.6, PLC-gamma1 inh -5.5, HGIII-sPLA2 inh 23.1*, AHR activator -0.3, CR mimetic SO 84.2, HIF act 0.3, hGIII sPLA2 conf 19.8* and BODIPY interf -4.9.
`CC1CCc2cc(F)ccc2N1C(=O)CSc1nnc2c3cc(F)ccc3n(C)c2n1` (stereo not given) gave PLCb3 inh 3.7, PLC-gamma1 inh 5.4, HGIII-sPLA2 inh 5.2, AHR activator 16.5, CR mimetic SO 87.9 and HIF act -0.4.
For COc1cccc(N2CC(=O)Nc3c(oc4nc(-c5ccccc5)cc(C)c34)C2=O)c1 the results were PLCb3 inh -3.6, PLC-gamma1 inh 1.7, HGIII-sPLA2 inh 19.7*, AHR activator -1.6, CR mimetic SO inactive, HIF act -0.9, hGIII sPLA2 conf -2.8 and BODIPY interf -12.7.
`O=S1(=O)CCN2C(c3ccco3)=CSC2=N1` gave PLCb3 inh 2.5, PLC-gamma1 inh 1.6, HGIII-sPLA2 inh 7.0, AHR activator 0.7, CR mimetic SO 113.8 and HIF act 0.0.
`O=C(O)C1CSC2c3ccccc3C(=O)N12` (stereo not given) gave PLCb3 inh -1.6, PLC-gamma1 inh -6.8, HGIII-sPLA2 inh 20.4*, AHR activator -2.9, CR mimetic SO 99.8, HIF act -0.6, hGIII sPLA2 conf 2.7 and BODIPY interf -4.8.
`CCc1ccc(N2C(=O)CN(Cc3cccs3)C2=S)cc1` gave PLCb3 inh -1.9, PLC-gamma1 inh -0.5, HGIII-sPLA2 inh -106.2, AHR activator -0.3, CR mimetic SO 100.9 and HIF act 1.8.
`O=C(Nc1cccc(O)c1)c1cc(-c2ccco2)on1` gave PLCb3 inh -3.8, PLC-gamma1 inh -1.5, HGIII-sPLA2 inh -6.0, AHR activator -2.0, CR mimetic SO 94.2 and HIF act 1.5.
Cc1ccc(C2CC(=O)Oc3cc(O)ccc32)cc1 (stereo not given) was read as PLCb3 inh -8.2, PLC-gamma1 inh -10.0, HGIII-sPLA2 inh -5.0, AHR activator -2.0, CR mimetic SO 106.6 and HIF act -1.3.
Screening O=C(CN1C(=O)/C(=C/c2ccccc2)SC1=S)NNC(=O)c1ccccc1O returned PLCb3 inh -1.2, PLC-gamma1 inh 1.1, HGIII-sPLA2 inh 20.3*, AHR activator 3.5, CR mimetic SO 103.0, HIF act -0.6, hGIII sPLA2 conf 15.4 and BODIPY interf -4.5.
CC(=O)O[C@@H]1C=C[C@@H](C#Cc2ccc(C(C)(C)C)cc2)O[C@@H]1COC(=O)Nc1ccccc1 was read as PLCb3 inh 6.9, PLC-gamma1 inh 2.4 and HGIII-sPLA2 inh -17.2.
c1cc(-c2nnc3n2N=C(c2ccc4c(c2)OCO4)CS3)ccn1 was read as PLCb3 inh 0.5, PLC-gamma1 inh 4.5, HGIII-sPLA2 inh 21.8*, hGIII sPLA2 conf -0.2 and BODIPY interf -10.0.
`COc1ccccc1Cn1c(=S)[nH]c2cc(C(=O)NCCCN3CCOCC3)ccc2c1=O` gave PLCb3 inh -25.4, PLC-gamma1 inh -13.5, HGIII-sPLA2 inh 20.4*, AHR activator 1.7, CR mimetic SO 89.1, hGIII sPLA2 conf 12.1 and BODIPY interf -9.0.
`CC(=O)Nc1c(C)ccc(CNC(=O)COc2cc(C)ccc2C)c1C` gave PLCb3 inh 2.1, PLC-gamma1 inh 3.3, HGIII-sPLA2 inh 20.9*, AHR activator 33.6, CR mimetic SO 100.5, HIF act -9.8, hGIII sPLA2 conf -3.7 and BODIPY interf -11.8.
Screening COc1ccccc1Cn1c(=S)[nH]c2cc(C(=O)NCCN3CCOCC3)ccc2c1=O returned PLCb3 inh 1.1, PLC-gamma1 inh 1.1, HGIII-sPLA2 inh 11.7, AHR activator 2.5, CR mimetic SO 98.3 and HIF act -0.4.
For CC(=O)Nc1ccc(NC(=O)C(C)OC(=O)CC23CC4CC(CC(Br)(C4)C2)C3)cc1 (stereo not given) the results were PLCb3 inh 2.5, PLC-gamma1 inh -0.5, HGIII-sPLA2 inh -3.6, AHR activator -1.2 and CR mimetic SO 88.5.
Screening CC(C1CC1)N(Cc1ccccc1)C(=S)Nc1cccc(C(F)(F)F)c1 (stereo not given) returned PLCb3 inh -1.5, PLC-gamma1 inh -1.3, HGIII-sPLA2 inh 20.6*, AHR activator -1.7, CR mimetic SO 100.7, HIF act -0.9, hGIII sPLA2 conf 8.6 and BODIPY interf -6.0.
